Inconclusive results are not listed. Activity calls are given as the source filed them. Unless noted, calls follow the shape of the dose curve; as a rule, active = well fitted curve in the direction sought with a large enough effect in the repeat runs; inconclusive = weak or mixed curves; inactive = no such curve, though single readings can be large; an effect the other way counts as inactive or inconclusive.
Experiments:
[1] = A CellTox Green Cytotoxicity Assay to monitor cytotoxicity in HEK293 cells - 32 hour (AID 1224881); also: nearly all actives have a fitted effect of over 40% in size
In short: (§1)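 HEK293 cells premixed with CellTox Green dye were seeded at 600 cells/well and left 5 h at 37 C/5% CO2 before pin transfer of 23 nL compound in DMSO. Fluorescence from dye bound to dead-cell DNA was read during 40 h treatment.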

[2] = A CellTox Green Cytotoxicity Assay to monitor cytotoxicity in HepG2 cells - 0 hour (AID 1224882); also: nearly all actives have a fitted effect of over 35% in size
In short: (§2)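 HepG2 cells were seeded together with the CellTox Green dye at 600 cells/well, left 5 h at 37 C/5% CO2, then given compounds in DMSO. Fluorescence from dye bound to dead-cell DNA was read repeatedly over 40 h of treatment at 37 C.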

[3] = A CellTox Green Cytotoxicity Assay to monitor cytotoxicity in HepG2 cells - 32 hour (AID 1224883); also: nearly all actives have a fitted effect of over 50% in size
In short: as §2

[4] = A CellTox Green Cytotoxicity Assay to monitor cytotoxicity in HEK293 cells - 8 hour (AID 1224884); also: nearly all actives have a fitted effect of over 35% in size
In short: as §1

[5] = qHTS RealTime-Glo MT Cell Viability Assay in HepG2 cells - 16 hour (AID 1224885); also: nearly all actives have a fitted effect of over 50% in size
In short: (§3)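 Tox21 10K library screened in qHTS format on HepG2 cells carrying RealTime-Glo reagents. Compounds were added after a 5 h preincubation, and the luminescent signal from continuous culture was measured repeatedly during 40 h treatment.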

[6] = qHTS RealTime-Glo MT Cell Viability Assay in HEK293 cells - 24 hour (AID 1224886); also: top concentration of the series differs between compounds; nearly all actives have a fitted effect of over 50% in size
In short: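 Luminescence generated by NanoLuc from substrate produced by living HEK293 cells served as the viability signal. Each value reflects the reading at its stated time point during continuous 40 h compound exposure at 37 C.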

[7] = qHTS RealTime-Glo MT Cell Viability Assay in HEK293 cells - 8 hour (AID 1224887); also: top concentration of the series differs between compounds; nearly all actives have a fitted effect of over 50% in size
In short: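 HEK293 cells mixed with RealTime-Glo reagents (NanoLuc plus cell-permeant prosubstrate) at 600 cells/well, preincubated 5 h at 37 C/5% CO2, then given 23 nL compound in DMSO. Nonlytic luminescence from viable cells was read at 0, 8, 16, 24, 32 and 40 h.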

[8] = A CellTox Green Cytotoxicity Assay to monitor cytotoxicity in HEK293 cells - 16 hour (AID 1224888); also: nearly all actives have a fitted effect of over 35% in size
In short: as §1

[9] = qHTS RealTime-Glo MT Cell Viability Assay in HepG2 cells - 0 hour (AID 1224889); also: nearly all actives have a fitted effect of over 50% in size
In short: as §3

[10] = A CellTox Green Cytotoxicity Assay to monitor cytotoxicity in HepG2 cells - 8 hour (AID 1224890); also: nearly all actives have a fitted effect of over 45% in size
In short: as §2

[11] = qHTS assay to identify small molecule antagonists of the estrogen receptor alpha (ER-alpha) signaling pathway using the BG1 cell line in the presence of 0.1 nM 17-beta-estradiol - cell viability counter screen (AID 1259241); also: nearly all actives have a fitted effect of over 40% in size
In short: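 Cytotoxicity counter-screen: live-cell protease activity measured by fluorescence (30 min reagent step) in the same wells. Cells were VM7Luc4E2 with endogenous ER-alpha and ERE-driven luciferase, treated 22 hr at 37C alongside 0.1 nM 17beta-estradiol final.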

[12] = qHTS assay to identify small molecule antagonists of the androgen receptor (AR) signaling pathway using the MDA cell line in the presence of 0.5 nM R1881 - cell viability counter screen (AID 1259242); also: nearly all actives have a fitted effect of over 45% in size
In short: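 MDA-kb2 cells (human breast carcinoma, stably carrying MMTV-luciferase reporter) were exposed to compounds with 0.5 nM R1881 (final) for 16 hr at 37C, 0% CO2; viability then read as live-cell protease fluorescence (CellTiter-Fluor, 30 min) in the same wells.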

[13] = molecular target: Estrogen receptor (Homo sapiens) (UniProt P03372); assay: qHTS assay to identify small molecule antagonists of the estrogen receptor alpha (ER-alpha) signaling pathway using the BG1 cell line in the presence of 0.1 nM 17-beta-estradiol (AID 1259244); also: nearly all actives have a fitted effect of over 50% in size
Estrogen receptor (Homo sapiens), sequence (P03372 whole entry, looked up): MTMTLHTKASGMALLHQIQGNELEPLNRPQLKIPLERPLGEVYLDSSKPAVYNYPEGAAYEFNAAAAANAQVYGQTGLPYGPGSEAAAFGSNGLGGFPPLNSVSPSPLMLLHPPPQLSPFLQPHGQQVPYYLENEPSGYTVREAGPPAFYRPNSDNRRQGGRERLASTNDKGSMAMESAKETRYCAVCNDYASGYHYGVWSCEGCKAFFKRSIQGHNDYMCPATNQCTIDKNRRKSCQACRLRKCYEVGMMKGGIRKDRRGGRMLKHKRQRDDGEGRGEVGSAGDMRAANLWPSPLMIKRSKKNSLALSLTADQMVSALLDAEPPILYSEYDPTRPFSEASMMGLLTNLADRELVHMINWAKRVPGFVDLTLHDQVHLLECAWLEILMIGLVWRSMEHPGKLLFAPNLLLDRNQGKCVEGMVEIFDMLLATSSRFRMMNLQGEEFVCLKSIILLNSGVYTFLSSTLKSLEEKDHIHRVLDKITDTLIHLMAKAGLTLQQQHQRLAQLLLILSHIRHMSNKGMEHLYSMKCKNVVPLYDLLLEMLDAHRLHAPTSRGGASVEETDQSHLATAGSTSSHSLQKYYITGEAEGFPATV
In short: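 VM7Luc4E2 cells (endogenous full-length ER-alpha, stable 4xERE-luciferase) were grown 5 days in phenol red-free medium with charcoal-stripped FBS, then exposed 22 h at 37C to compounds plus 0.1 nM (final) 17beta-estradiol; ONE-Glo luminescence read-out.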

[14] = qHTS assay to identify small molecule HDAC inhibitors (AID 1259364); also: top concentration of the series differs between compounds; nearly all actives have a fitted effect of over 45% in size
In short: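 Wild-type HCT-116 cells were plated overnight, exposed to compounds for 2 h at 37 °C, then given HDAC-Glo class I/II luminogenic reagent for 30 min at room temperature before luminescence was read.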

[15] = qHTS assay to identify small molecule HDAC inhibitors - cell viability counter screen (AID 1259365)
In short: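 CellTiter-Glo luminescence (30 min, room temperature) reported viability after a 2 h compound exposure at 37 C. Cells: wild-type HCT-116, 1,500 per well, seeded the night before.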

[16] = qHTS assay to identify small molecule agonists of the sonic hedgehog signaling (Shh) pathway - cell viability counter screen (AID 1259366); also: nearly all actives have a fitted effect of over 50% in size
In short: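 Cytotoxicity counter screen: CellTiter-Fluor reagent added after 23 h compound exposure, then 1 h at 37C and fluorescence read. Cells were 3T3 Gli1-Luc, seeded 2,000 per well and dosed 4 h post-plating.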

[17] = qHTS assay to identify small molecule antagonists of the sonic hedgehog signaling (Shh) pathway - cell viability counter screen (AID 1259367); also: nearly all actives have a fitted effect of over 55% in size
In short: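 After a 4 hr settling period, 3T3 Gli1-Luc cells were treated with DMSO-dissolved chemicals and conditioned medium, kept 24 hr at 37C in 5% CO2, and assayed for viability by CellTiter-Fluor fluorescence following 1 hr reagent incubation.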

[18] = qHTS assay to identify small molecule agonists of the sonic hedgehog signaling (Shh) pathway (AID 1259368; calls by dose curve; also: series mostly up to about 92 µM; nearly all actives have a fitted effect of over 15% in size)
In short: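 NIH/3T3-derived 3T3Gli1-Luc cells carrying a stably integrated Gli1 response element–firefly luciferase reporter were plated, left 4 hr at 37 C, then given compounds in DMSO for 24 hr. Luminescence was read 30 min after adding luciferase reagent.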

[19] = molecular target: Androgen receptor (Homo sapiens) (UniProt P10275); assay: qHTS assay to identify small molecule antagonists of the androgen receptor (AR) signaling pathway using the MDA cell line in the presence of 0.5 nM R1881 (AID 1259243); also: nearly all actives have a fitted effect of over 50% in size
Androgen receptor (Homo sapiens), sequence (P10275 whole entry, looked up): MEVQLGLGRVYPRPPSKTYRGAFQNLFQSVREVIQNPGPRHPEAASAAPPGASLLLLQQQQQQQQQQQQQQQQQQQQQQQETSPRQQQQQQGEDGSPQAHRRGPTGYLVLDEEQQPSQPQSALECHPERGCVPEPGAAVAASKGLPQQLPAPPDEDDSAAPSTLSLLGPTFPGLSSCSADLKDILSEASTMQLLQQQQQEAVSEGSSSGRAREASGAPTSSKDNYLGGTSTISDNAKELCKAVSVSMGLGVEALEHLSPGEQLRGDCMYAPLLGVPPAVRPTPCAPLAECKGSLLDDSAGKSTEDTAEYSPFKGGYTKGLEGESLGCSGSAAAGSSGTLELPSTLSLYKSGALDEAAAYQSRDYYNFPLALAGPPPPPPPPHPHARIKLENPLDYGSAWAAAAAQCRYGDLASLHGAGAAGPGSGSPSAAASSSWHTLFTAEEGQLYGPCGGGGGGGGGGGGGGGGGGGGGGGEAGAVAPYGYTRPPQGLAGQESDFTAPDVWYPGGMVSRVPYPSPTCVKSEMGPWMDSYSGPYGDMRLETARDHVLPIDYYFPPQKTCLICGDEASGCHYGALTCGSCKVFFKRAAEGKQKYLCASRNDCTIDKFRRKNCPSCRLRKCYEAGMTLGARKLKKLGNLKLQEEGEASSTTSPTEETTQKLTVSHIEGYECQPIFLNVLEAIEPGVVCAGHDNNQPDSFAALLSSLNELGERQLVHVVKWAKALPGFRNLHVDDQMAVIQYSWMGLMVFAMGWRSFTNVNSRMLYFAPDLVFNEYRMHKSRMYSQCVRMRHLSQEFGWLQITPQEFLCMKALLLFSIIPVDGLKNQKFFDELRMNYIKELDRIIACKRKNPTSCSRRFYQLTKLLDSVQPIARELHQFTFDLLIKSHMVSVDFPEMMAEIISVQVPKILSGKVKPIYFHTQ
In short: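 MDA-kb2 human breast carcinoma cells carrying an MMTV-luciferase reporter (AR- and GR-responsive) were plated, rested 5 hr at 37C, dosed with compounds, then stimulated with 0.5 nM R1881 (final) for 16 hr; luminescence was read after ONE-Glo.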

[20] = qHTS assay to identify small molecule phospholipidosis (PLD) inducers (AID 1259344; active = well fitted curve in the direction sought with a large enough effect; an effect the other way counts as inactive or inconclusive)
In short: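 HepG2 cells grown on collagen I take up LipidTOX Red while exposed to compound for 24 h; after fixation they are imaged at 20x and pit metrics are extracted.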
% is scaled to controls: 0 for no effect and ±100 for the full control effect.

O=C(O)c1cccc(Cl)c1Cl
inactive: Potency [1] | Potency [2] | Potency [3] | Potency [4] | outcome [5] | Potency [6] | Potency [7] | Potency [8] | Potency [9] | Potency [10] | Potency [11] | outcome [12] | Potency [13] | Potency [14] | outcome [15] | Potency [16] | Potency [17] | Potency [18]

OCCN(CCO)CCN(CCO)CCO
inactive: Potency [1] | Potency [2] | Potency [3] | Potency [4] | outcome [5] | Potency [6] | Potency [7] | Potency [8] | Potency [9] | Potency [10] | Potency [11] | outcome [12] | Potency [19] | Potency [13] | Potency [14] | outcome [15] | Potency [16] | Potency [18]

Cc1ncc(CO)c(CN)c1O
inactive: Potency [1] | Potency [2] | Potency [3] | Potency [4] | outcome [5] | Potency [6] | Potency [7] | Potency [8] | Potency [9] | Potency [10] | Potency [11] | outcome [12] | Potency [19] | Potency [13] | outcome [20] | Potency [14] | outcome [15] | Potency [16] | Potency [18]

COc1ccc(S(=O)(=O)Nc2nnc(CC(C)C)s2)cc1
inactive: Potency [1] | Potency [2] | Potency [3] | Potency [4] | outcome [5] | Potency [6] | Potency [7] | Potency [8] | Potency [9] | Potency [10] | Potency [11] | outcome [12] | Potency [13] | outcome [20] | Potency [14] | outcome [15] | Potency [16] | Potency [17]

CC(C)CCCCCCc1ccc(OCCOCCO)cc1
inactive: Potency [1] | Potency [2] | Potency [3] | Potency [4] | outcome [5] | Potency [6] | Potency [7] | Potency [8] | Potency [9] | Potency [10] | Potency [11] | outcome [12] | Potency [19] | Potency [13] | Potency [14] | outcome [15] | Potency [16] | Potency [17] | Potency [18]

C=Cc1ccccc1
inactive: Potency [1] | Potency [2] | Potency [3] | Potency [4] | outcome [5] | Potency [6] | Potency [7] | Potency [8] | Potency [9] | Potency [10] | Potency [11] | outcome [12] | Potency [13] | outcome [20] | Potency [14] | outcome [15] | Potency [16] | Potency [17] | Potency [18]

CN(C)Cc1ccccc1
inactive: Potency [1] | Potency [2] | Potency [3] | Potency [4] | outcome [5] | Potency [6] | Potency [7] | Potency [8] | Potency [9] | Potency [10] | Potency [11] | outcome [12] | Potency [19] | outcome [20] | Potency [14] | outcome [15] | Potency [16] | Potency [17] | Potency [18]

O=c1oc2c(O)c(O)cc3c(=O)oc4c(O)c(O)cc1c4c23
inactive: cytotoxicity increase [1] 18.3% [at 15.8 µM] | cytotoxicity [2] -11.8% [at 15.8 µM] | cytotoxicity increase [3] 19.5% [at 15.8 µM] | cytotoxicity increase [4] 7.37% [at 15.8 µM] | activity change, negative = cytotoxic [5] -6.97% [at 15.8 µM] | activity change, negative = cytotoxicity [6] -7.55% [at 15.8 µM] | activity change, negative = cytotoxicity [7] -0.845% [at 15.8 µM] | activity change [8] 13% [at 15.8 µM, stronger effect = higher value] | activity change, negative = cytotoxicity [9] 0.919% [at 15.8 µM] | cytotoxicity increase [10] -1.27% [at 15.8 µM] | activity change, negative = cytotoxicity [11] 3.69% [at 19 µM] | viability change, negative = cytotoxic [12] -6.98% [at 19 µM] | activity change, negative = inhibition [13] 1.12% [at 19 µM] | outcome [20] | activity change, negative = inhibition [14] -0.133% [at 19 µM] | activity change, negative = cytotoxicity [15] 2.83% [at 19 µM] | viability change, negative = cytotoxic [17] 1.3% [at 19 µM]

CC(C)C(=O)OC/C=C/c1ccccc1
inactive: Potency [1] | Potency [2] | Potency [3] | Potency [4] | outcome [5] | Potency [6] | Potency [7] | Potency [8] | Potency [9] | Potency [10] | Potency [11] | outcome [12] | Potency [13] | Potency [14] | outcome [15] | Potency [16] | Potency [17] | Potency [18]

CC(=O)OC(C)OC(C)=O
inactive: Potency [1] | Potency [2] | Potency [3] | Potency [4] | outcome [5] | Potency [6] | Potency [7] | Potency [8] | Potency [9] | Potency [10] | Potency [11] | outcome [12] | Potency [19] | Potency [14] | outcome [15] | Potency [17]

COc1ccccc1OCC(O)COC(N)=O (stereo unspecified)
inactive: Potency [1] | Potency [2] | Potency [3] | Potency [4] | outcome [5] | Potency [6] | Potency [7] | Potency [8] | Potency [9] | Potency [10] | Potency [11] | outcome [12] | Potency [13] | outcome [20] | Potency [14] | outcome [15] | Potency [17] | Potency [18]

CCN[C@H]1CN(CCCOC)S(=O)(=O)c2sc(S(N)(=O)=O)cc21
inactive: Potency [1] | Potency [2] | Potency [3] | Potency [4] | outcome [5] | Potency [6] | Potency [7] | Potency [8] | Potency [9] | Potency [10] | Potency [11] | outcome [12] | Potency [13] | outcome [20] | Potency [14] | outcome [15] | Potency [16] | Potency [17] | Potency [18]

OC[C@H]1O[C@@H](O[C@H]2[C@H](O)[C@@H](O)[C@H](O)O[C@@H]2CO)[C@H](O)[C@@H](O)[C@H]1O
inactive: Potency [1] | Potency [2] | Potency [3] | Potency [4] | outcome [5] | Potency [6] | Potency [7] | Potency [8] | Potency [9] | Potency [10] | Potency [11] | outcome [12] | Potency [19] | Potency [13] | Potency [14] | outcome [15] | Potency [16] | Potency [17]

Source: PubChem BioAssay (Tox21)
